Our source for the inhibition values is PubChem BioAssay.

In general, inhibition refers to the drop in the measured response relative to a control, in per cent.

For experiment [1], the target named is Nuclear receptor coactivator 3 (Homo sapiens) (UniProt Q9Y6Q9). Nature of the experiment: NCOA3 GAL4-fusion reporter inhibition – cell-based, luminescence, quadruplicate, confirmation (AID 588792;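 active = mean inhibition over 43.08%, the solvent-only control mean plus 3 SD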;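 note: 0% = DMSO treated cells and 100% = gossypol at 36 µM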). The note with it: HEK293 GAL4-SRC3 luciferase reporter, at 3.6 µM, stronger effect = higher value. For orientation: In a reporter assay the amount or activity of a reporter protein is the signal.

The subject of experiment [2] is transactivating tegument protein VP16 (Human herpesvirus 1), Gal4-VP16 luciferase reporter. Nature of the experiment: repression of VP16-driven luciferase reporter – cell-based, luminescence, high throughput, counter-screen for SRC3 inhibitor project (AID 588794). To be noted: mammalian cells, at 3.6 µM, stronger effect = higher value.
Experiment [3] addresses Nuclear receptor coactivator 1 (Homo sapiens) (UniProt Q15788). The experiment can be described thus: NCOA1 GAL4-fusion reporter inhibition – cell-based, luminescence, quadruplicate, confirmation (AID 588820;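 active = mean inhibition above 46.68%, the untreated control wells mean plus 3 SD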;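 note: 0% = DMSO wells and 100% = gossypol 36 µM treated wells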). To be noted: HEK293 GAL4-SRC1 luciferase reporter, at 3.6 µM, stronger effect = higher value.
The nature of experiment [4]: repression of VP16-driven luciferase reporter – cell-based, luminescence, high throughput, counter-screen for SRC1 inhibitor project (AID 588824; in the data active = inhibition above about 25%). The note with it: cell-based VP16 transactivation luciferase luminescence; at 3.6 µM; stronger effect = higher value.
Experiment [5] in a line: StAR promoter reporter inhibitors, counter-screen for LRH-1 inverse agonist project, cell-based, luminescence, high throughput (AID 651611; in the data active = inhibition above about 28%). The note with it: StAR promoter luciferase reporter counterscreen, at 3.6 µM, stronger effect = higher value. For orientation: Counterscreens check selectivity or assay interference.
Experiment [6] addresses Nuclear receptor subfamily 5 group A member 2 (Homo sapiens) (UniProt O00482). Nature of the experiment: NR5A2 activity suppression in reporter cells – cell-based, luminescence, confirmation (AID 651613; in the data active = inhibition above about 42%;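 note: HEK293T cells co-transfected with LRH-1 and StAR promoter luciferase reporter; 0% = vehicle wells and 100% = parental cells lacking receptor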). To be noted: cell-based LRH-1 luciferase reporter, inverse agonism; at 3.6 µM; stronger effect = higher value.
Experiment [7] addresses Steroidogenic factor 1 (Homo sapiens) (UniProt Q13285). Nature of the experiment: inverse agonism at SF1 nuclear receptor – cell-based, luminescence, high throughput, counter-screen for LRH-1 inverse agonist project (AID 651614; in the data active = inhibition above about 44%;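 note: cells cotransfected with StAR promoter reporter and SF1 expression vector; 0% = vehicle on cells with receptor and 100% = vehicle on cells lacking receptor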). The note with it: cell-based SF1 luciferase reporter, at 3.6 µM, stronger effect = higher value.
Experiment [8] is described as follows: compounds suppressing VP16-driven luciferase signal – cell-based, luminescence, high throughput, counter-screen for LRH-1 inverse agonist project (AID 651615; in the data active = inhibition above about 33%). To be noted: Gal4-VP16 luciferase reporter cells, at 3.6 µM, stronger effect = higher value.

A number with no mark means an inactive call. Activity calls are given as the source filed them. Cut-off read from the data, not from the text of the source, unless noted: active = inhibition above about 30%; inactive = the rest.

Steroidogenic factor 1 (Homo sapiens), sequence (Q13285 whole entry, looked up, the tested form may be a part): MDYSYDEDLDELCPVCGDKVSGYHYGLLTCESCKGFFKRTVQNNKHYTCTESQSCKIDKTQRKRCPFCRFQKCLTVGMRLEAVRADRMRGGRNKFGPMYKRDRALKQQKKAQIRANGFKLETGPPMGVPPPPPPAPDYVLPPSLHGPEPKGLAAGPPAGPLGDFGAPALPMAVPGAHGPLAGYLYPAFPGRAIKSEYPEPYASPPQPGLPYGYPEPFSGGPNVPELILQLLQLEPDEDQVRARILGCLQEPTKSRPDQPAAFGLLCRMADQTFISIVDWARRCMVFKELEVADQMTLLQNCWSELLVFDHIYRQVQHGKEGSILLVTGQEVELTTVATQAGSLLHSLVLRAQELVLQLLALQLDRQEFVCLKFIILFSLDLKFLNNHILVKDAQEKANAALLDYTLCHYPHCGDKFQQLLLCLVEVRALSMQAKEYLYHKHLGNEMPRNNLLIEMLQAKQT
Nuclear receptor coactivator 1 (Homo sapiens), sequence (Q15788 whole entry, looked up, the tested form may be a part): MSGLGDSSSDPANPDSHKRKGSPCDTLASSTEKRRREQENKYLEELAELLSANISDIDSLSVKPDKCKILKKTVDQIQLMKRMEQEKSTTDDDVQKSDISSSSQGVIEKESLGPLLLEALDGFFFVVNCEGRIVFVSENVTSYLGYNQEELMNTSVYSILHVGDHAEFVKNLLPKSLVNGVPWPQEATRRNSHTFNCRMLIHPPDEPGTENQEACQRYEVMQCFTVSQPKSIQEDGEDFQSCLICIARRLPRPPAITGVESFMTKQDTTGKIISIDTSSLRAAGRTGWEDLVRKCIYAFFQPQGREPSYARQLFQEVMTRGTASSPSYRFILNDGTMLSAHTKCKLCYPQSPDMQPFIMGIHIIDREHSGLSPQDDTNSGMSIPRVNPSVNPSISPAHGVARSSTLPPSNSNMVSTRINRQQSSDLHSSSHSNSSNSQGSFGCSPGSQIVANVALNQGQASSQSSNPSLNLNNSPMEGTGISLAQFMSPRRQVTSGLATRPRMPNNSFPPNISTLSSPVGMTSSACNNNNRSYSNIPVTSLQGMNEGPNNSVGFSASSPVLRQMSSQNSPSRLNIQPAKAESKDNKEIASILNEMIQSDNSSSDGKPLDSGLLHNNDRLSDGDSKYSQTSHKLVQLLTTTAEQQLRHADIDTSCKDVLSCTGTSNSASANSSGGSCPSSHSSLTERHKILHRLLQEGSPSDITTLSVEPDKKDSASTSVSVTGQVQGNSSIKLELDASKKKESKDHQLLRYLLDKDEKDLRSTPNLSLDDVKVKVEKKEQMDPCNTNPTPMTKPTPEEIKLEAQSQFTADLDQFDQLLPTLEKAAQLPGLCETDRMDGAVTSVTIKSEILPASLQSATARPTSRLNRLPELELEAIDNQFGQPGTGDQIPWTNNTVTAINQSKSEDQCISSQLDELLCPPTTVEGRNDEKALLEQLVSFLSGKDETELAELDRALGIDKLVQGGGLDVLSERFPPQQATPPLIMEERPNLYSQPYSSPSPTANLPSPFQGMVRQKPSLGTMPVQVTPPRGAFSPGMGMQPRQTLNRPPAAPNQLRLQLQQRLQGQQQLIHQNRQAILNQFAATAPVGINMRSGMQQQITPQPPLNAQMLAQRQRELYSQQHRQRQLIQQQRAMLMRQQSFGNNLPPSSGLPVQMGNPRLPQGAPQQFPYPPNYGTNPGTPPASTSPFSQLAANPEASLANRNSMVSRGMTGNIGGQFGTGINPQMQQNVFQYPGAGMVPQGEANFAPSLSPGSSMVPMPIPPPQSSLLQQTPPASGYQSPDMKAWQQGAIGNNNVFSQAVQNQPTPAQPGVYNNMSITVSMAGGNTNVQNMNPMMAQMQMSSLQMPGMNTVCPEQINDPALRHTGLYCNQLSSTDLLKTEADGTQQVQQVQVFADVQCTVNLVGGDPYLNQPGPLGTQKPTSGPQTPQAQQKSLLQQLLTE
Nuclear receptor subfamily 5 group A member 2 (Homo sapiens), sequence (O00482 whole entry, looked up): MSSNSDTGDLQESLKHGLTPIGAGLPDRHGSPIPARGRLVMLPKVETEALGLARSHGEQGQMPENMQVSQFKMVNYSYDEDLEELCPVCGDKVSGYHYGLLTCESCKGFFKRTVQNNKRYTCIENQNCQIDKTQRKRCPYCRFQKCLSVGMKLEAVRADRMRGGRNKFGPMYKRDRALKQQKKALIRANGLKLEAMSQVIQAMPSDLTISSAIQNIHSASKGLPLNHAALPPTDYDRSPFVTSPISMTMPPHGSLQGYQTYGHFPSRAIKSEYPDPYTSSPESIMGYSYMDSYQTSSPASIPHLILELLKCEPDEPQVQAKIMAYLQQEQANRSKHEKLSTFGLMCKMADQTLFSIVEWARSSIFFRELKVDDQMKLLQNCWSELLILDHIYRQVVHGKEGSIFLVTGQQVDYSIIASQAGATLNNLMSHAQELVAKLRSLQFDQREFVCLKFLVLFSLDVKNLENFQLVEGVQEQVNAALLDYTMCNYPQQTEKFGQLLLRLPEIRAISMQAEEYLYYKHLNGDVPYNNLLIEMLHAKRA
Nuclear receptor coactivator 3 (Homo sapiens), sequence (Q9Y6Q9 whole entry, looked up, the tested form may be a part): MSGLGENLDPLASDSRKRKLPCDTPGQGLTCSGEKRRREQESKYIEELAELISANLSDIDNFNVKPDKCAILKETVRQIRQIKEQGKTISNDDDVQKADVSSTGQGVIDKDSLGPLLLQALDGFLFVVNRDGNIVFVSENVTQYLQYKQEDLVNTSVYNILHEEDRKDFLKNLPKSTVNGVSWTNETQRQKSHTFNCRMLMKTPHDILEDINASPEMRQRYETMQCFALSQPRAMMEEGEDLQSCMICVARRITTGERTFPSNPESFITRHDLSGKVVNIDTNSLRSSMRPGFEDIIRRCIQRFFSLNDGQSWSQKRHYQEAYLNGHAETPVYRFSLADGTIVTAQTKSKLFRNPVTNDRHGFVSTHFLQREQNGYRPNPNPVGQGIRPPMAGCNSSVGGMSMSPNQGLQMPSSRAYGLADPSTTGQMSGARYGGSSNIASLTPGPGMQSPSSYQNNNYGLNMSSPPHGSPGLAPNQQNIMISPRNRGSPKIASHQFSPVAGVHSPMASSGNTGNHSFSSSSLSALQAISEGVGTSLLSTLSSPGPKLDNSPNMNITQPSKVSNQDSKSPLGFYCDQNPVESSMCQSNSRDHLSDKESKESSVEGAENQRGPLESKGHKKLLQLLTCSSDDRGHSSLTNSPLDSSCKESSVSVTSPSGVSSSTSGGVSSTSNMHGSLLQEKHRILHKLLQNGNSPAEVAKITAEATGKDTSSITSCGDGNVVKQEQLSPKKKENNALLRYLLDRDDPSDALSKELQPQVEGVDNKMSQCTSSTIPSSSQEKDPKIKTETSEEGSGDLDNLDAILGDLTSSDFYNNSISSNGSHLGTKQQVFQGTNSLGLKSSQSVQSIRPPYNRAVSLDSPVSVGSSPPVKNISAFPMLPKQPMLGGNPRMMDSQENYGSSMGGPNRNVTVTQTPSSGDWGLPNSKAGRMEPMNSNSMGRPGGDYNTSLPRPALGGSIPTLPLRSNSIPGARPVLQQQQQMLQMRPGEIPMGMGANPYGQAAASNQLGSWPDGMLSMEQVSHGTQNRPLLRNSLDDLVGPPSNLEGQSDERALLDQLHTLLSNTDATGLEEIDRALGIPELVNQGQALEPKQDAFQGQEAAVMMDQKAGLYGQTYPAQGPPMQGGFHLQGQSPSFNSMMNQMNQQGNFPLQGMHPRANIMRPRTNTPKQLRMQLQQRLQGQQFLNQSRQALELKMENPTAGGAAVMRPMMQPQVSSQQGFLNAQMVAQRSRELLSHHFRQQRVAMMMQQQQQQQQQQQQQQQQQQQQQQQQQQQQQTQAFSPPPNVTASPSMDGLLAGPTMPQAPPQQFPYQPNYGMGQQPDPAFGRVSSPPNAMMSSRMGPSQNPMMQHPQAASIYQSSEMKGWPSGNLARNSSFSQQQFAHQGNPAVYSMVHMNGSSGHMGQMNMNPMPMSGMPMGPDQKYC

For `CCC(NC(=O)Nc1nnc(C(F)(F)F)s1)(C(F)(F)F)C(F)(F)F`, the inhibition in experiment [1] is 60.7% (active); in experiment [2] it was 82% (active); in experiment [3] it was 50.1% (active); in experiment [4], 85.6% (active); in experiment [5] it was 79.3% (active); in experiment [6] it was 103% (active). Besides, the inhibition in experiment [7] was 90.6% (active); in experiment [8] it was 90.5% (active).

In the case of `Cc1c(P(=S)(c2ccccc2)c2ccccc2)[n+]2ccccc2n1C/C=C/c1ccccc1`, the inhibition is 20.6% in experiment [1]; 36.9% (active) in experiment [2]; 26% in experiment [3]; 54.4% (active) in experiment [4]; 44.7% (active) in experiment [5]; 90.6% (active) in experiment [6]. Further, the inhibition in experiment [7] was 51.4% (active); in experiment [8] it was 60.5% (active).

On to `COc1ccc(NC(=O)c2sc(=O)n(Cc3ccc(F)c(Cl)c3)c2C)cc1OC`, for which the inhibition is 24.2% in experiment [1]; 61.6% (active) in experiment [2]; 18.5% in experiment [3]; 53.8% (active) in experiment [4]; 54.3% (active) in experiment [5]; 66.2% (active) in experiment [6]. Further, the inhibition in experiment [7] was 70.5% (active); in experiment [8], 72.5% (active).

`CCCCC[n+]1cccc2c3ccccc3ccc21`: the inhibition was 39.9% in experiment [1]; 59% (active) in experiment [2]; 30.7% in experiment [3]; 59% (active) in experiment [4]; 51.5% (active) in experiment [5]; 90% (active) in experiment [6]. Also, the inhibition in experiment [7] was 81.5% (active); in experiment [8], 77% (active).

`COc1ccc(C(=O)Nc2nnc(Cc3cccs3)s2)cc1OC`: the inhibition in experiment [1] is 19%; in experiment [2] it was 54.2% (active); in experiment [3], -3.67%; in experiment [4], 52.5% (active); in experiment [5], 51.5% (active); in experiment [6] it was 70.7% (active). Also, the inhibition in experiment [7] is 66.1% (active); in experiment [8], 72.3% (active).

With `COc1ccc(NC(=O)c2cc(-c3cc(Cl)ccc3OC)n[nH]2)cc1OC`, the inhibition in experiment [1] was 27.4%; in experiment [2], 51.2% (active); in experiment [3], 19.2%; in experiment [4] it was 44% (active); in experiment [5], 38.9% (active); in experiment [6], 47.8% (active). The inhibition in experiment [7] was 61.2% (active); in experiment [8], 57.8% (active).

For the compound `CCN(CC)c1ccc2nc3ccc(N)cc3[n+](-c3ccccc3)c2c1`, the inhibition in experiment [1] was 81.2% (active); in experiment [2] it was 79.9% (active); in experiment [3], 52.3% (active); in experiment [4], 81.5% (active); in experiment [5] it was 75.2% (active); in experiment [6], 111% (active). Further, the inhibition in experiment [7] was 89.2% (active); in experiment [8], 92.6% (active).

In the case of `Cc1cccc(NC(=O)c2cc(Cl)ccc2[N+](=O)[O-])c1`, the inhibition is 42.4% in experiment [1]; 27% in experiment [2]; 17.7% in experiment [3]; 51.4% (active) in experiment [4]; 44.3% (active) in experiment [5]; 51% (active) in experiment [6]. The inhibition in experiment [7] is 58.4% (active); in experiment [8] it was 33.2% (active).

Consider `CC(=O)NC(c1ccc2ccccc2c1)c1ccc2cccnc2c1O` (centres undefined), for which the inhibition is 81.5% (active) in experiment [1]; 79.2% (active) in experiment [2]; 70.4% (active) in experiment [3]; 74.3% (active) in experiment [4]; 86.3% (active) in experiment [5]; 104% (active) in experiment [6]. Further, the inhibition in experiment [7] is 87.6% (active); in experiment [8] it was 79.9% (active).

`O=C(/C=C/c1ccc(O)cc1)c1ccc(NC2=C(N3CCCCC3)C(=O)c3ccccc3C2=O)cc1`: the inhibition was 33.2% in experiment [1]; 26.1% in experiment [2]; 22.5% in experiment [3]; 36.1% (active) in experiment [4]; -1.86% in experiment [5]; 76.3% (active) in experiment [6]. In addition, the inhibition in experiment [7] is 17.3%; in experiment [8], 67.4% (active).

With `COc1cc(Cn2c3ccc(NC(=O)CCc4ccc(O)cc4)cc3c(=O)n2C)ccc1F`, the inhibition in experiment [1] was 42.6%; in experiment [2], 61.3% (active); in experiment [3], 31.5%; in experiment [4], 56.6% (active); in experiment [5], 56% (active); in experiment [6], 70.8% (active). Moreover, the inhibition in experiment [7] is 69.3% (active); in experiment [8], 71.1% (active).

In the case of `CC(=O)N(/N=C1\Sc2ccccc2C1=O)c1ccc(C)cc1C`, the inhibition was 54.1% (active) in experiment [1]; 37.7% (active) in experiment [2]; 2.03% in experiment [3]; 25.4% (active) in experiment [4]; -1.06% in experiment [5]; 11.9% in experiment [6]. Also, the inhibition in experiment [7] is 48.8% (active); in experiment [8], -16.6%.

For the compound `COc1cccc(/C=N/Nc2ncnc3c2ncn3Cc2ccccc2)c1O`, the inhibition was 58.9% (active) in experiment [1]; 31% (active) in experiment [2]; 48% (active) in experiment [3]; 28.4% (active) in experiment [4]; 84.4% (active) in experiment [5]; 99.4% (active) in experiment [6]. In addition, the inhibition in experiment [7] is 86.1% (active); in experiment [8], 78.3% (active).

On to `C[n+]1c(-c2ccccc2)cc2c(=Cc3ccccc3)c3ccccc3n21`, for which the inhibition in experiment [1] was 39.3%; in experiment [2], 70.3% (active); in experiment [3], 27.9%; in experiment [4], 63.3% (active); in experiment [5] it was 54.9% (active); in experiment [6] it was 98.1% (active). For the same compound, the figures for the inhibition in experiment [7] and in experiment [8] were 87.2% (active) and 84.3% (active), respectively.

As for `Nc1cc2c3c(cccc3c1)C(=O)N(CCN1CCCC1)C2=O`, the inhibition in experiment [1] is 16.8%; in experiment [2], 40.7% (active); in experiment [3], 38.9%; in experiment [4], 46.9% (active); in experiment [5], 60.5% (active); in experiment [6], 66.6% (active). In addition, the inhibition in experiment [7] is 61.6% (active); in experiment [8], 69.9% (active).

For `Cc1onc(-c2ccccc2)c1C(=O)NC(=S)NNC(=O)c1ccc(O)cc1O`, the inhibition was 55.7% (active) in experiment [1]; 75.7% (active) in experiment [2]; 69.8% (active) in experiment [3]; 80.5% (active) in experiment [4]; 62.8% (active) in experiment [5]; 95.8% (active) in experiment [6]. Moreover, the inhibition was 85.6% (active) in experiment [7] and 83.5% (active) in experiment [8].

On to `O=C(Nc1ccc2c(c1)OCCO2)C(c1cc2ccccc2o1)N1CCN(c2ccc(C(F)(F)F)cn2)CC1` (centres undefined), for which the inhibition in experiment [1] was 19.5%; in experiment [2], 6.65%; in experiment [3], -13.5%; in experiment [4], -14.1%; in experiment [5] it was -29.7%; in experiment [6], -44.4%. The inhibition is -28% in experiment [7] and -10.8% in experiment [8].

Regarding `COc1cc(C=NO)nc(-c2ccccn2)c1`, the inhibition was 78.2% (active) in experiment [1]; 43.5% (active) in experiment [2]; 54% (active) in experiment [3]; 36.5% (active) in experiment [4]; 85.6% (active) in experiment [5]; 96% (active) in experiment [6]. The inhibition is 76.9% (active) in experiment [7] and 45.7% (active) in experiment [8].
